Assay results from article PMC4336329 (PLoS ONE, 2015).
About 14,000 (4.5%) of roughly 310,000 compounds showed an effect of 50% or more. The effect is printed as a negative number. The full list was thinned out, with strong results kept by preference.
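Note: peak tail current of the secondary pulse compared with the same well before compound.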

These compounds were tested against human ether-à-go-go-related gene (hERG) potassium channel (human, UniProt Q12809) (assay: primary screen, population patch clamp on CHO cells stably expressing hERG; higher = less effect of the substance).
Sequence of human ether-à-go-go-related gene (hERG) potassium channel (Q12809 whole entry, looked up): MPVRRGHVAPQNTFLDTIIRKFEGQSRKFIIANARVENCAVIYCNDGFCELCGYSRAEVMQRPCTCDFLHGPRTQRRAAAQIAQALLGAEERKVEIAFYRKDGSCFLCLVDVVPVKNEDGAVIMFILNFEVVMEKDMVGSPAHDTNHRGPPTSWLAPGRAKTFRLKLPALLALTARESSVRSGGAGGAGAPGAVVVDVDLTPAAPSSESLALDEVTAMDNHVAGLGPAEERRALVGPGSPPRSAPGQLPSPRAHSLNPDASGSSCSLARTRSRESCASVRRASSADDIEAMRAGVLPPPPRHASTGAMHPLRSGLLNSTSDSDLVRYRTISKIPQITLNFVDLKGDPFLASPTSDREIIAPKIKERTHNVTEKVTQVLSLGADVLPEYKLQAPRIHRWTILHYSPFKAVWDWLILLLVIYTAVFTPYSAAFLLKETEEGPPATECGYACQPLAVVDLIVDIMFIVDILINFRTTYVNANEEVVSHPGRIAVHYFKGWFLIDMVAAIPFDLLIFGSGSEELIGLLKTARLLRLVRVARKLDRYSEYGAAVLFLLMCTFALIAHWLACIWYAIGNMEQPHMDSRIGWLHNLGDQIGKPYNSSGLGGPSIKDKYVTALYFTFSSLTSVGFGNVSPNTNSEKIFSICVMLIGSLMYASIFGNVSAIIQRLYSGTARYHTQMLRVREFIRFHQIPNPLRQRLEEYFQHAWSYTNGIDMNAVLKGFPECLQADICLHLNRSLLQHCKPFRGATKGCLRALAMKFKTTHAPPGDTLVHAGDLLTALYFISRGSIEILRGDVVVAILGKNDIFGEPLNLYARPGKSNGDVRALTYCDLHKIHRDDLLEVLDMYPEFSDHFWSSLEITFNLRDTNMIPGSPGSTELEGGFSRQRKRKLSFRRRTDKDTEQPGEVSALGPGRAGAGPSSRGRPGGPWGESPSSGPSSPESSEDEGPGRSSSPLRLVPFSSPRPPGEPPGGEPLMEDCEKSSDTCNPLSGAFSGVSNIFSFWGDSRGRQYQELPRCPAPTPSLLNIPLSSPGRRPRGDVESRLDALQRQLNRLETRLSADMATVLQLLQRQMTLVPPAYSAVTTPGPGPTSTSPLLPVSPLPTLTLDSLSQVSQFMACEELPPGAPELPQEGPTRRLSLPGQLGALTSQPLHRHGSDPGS
For `COc1ccc(OCC(=O)OCC(=O)NCc2ccco2)cc1`, the “hERG current change (%, negative = inhibition) at 10uM” value was -4.81%. `CC1(C)CC(=O)C(C=NCCN2CCN(C(=O)Cc3ccc(Cl)cc3)CC2)=C(O)C1` was tested, and the “hERG current change (%, negative = inhibition) at 10uM” value was -62%. In the case of `COc1ccc(C(=O)CCN2CCCCCC2)cc1.Cl`, the “hERG current change (%, negative = inhibition) at 10uM” value is reported as -20%. `O=C(Nc1ccc(-n2cnnn2)cc1)C(c1ccccc1)c1ccccc1` was tested, and the “hERG current change (%, negative = inhibition) at 10uM” value was 8.56%. With `Cc1cc(NC(=O)c2cc([N+](=O)[O-])cc([N+](=O)[O-])c2)n(-c2ccccc2)n1` the “hERG current change (%, negative = inhibition) at 10uM” value was 7.63%. In the case of `Cc1cc(N2CCN(c3cccc(C(F)(F)F)c3)CC2)n2nc(C)nc2n1`, the “hERG current change (%, negative = inhibition) at 10uM” value is reported as -61.9%. `CCc1nc(C)ccc1OCC(=O)NCCCN(C)C.O=C(O)C(=O)O` was tested, and the “hERG current change (%, negative = inhibition) at 10uM” value was 4.48%. For `CCC(C)NS(=O)(=O)c1ccc(OCC(=O)Nc2ccc3c(c2)OCCO3)cc1` (stereo not drawn), the “hERG current change (%, negative = inhibition) at 10uM” value was -26.3%. With `O=C(NCC(=O)N1CCN(S(=O)(=O)c2ccccc2F)CC1)c1ccc2ccccc2c1` the “hERG current change (%, negative = inhibition) at 10uM” value was -12.2%. In the case of `Cc1ccc2c(CN3CCN(C(=O)c4ccco4)CC3)cc(=O)oc2c1C`, the “hERG current change (%, negative = inhibition) at 10uM” value is reported as -48.6%. `Cn1c(N2CCOCC2)nc2c1c(=O)n(Cc1ccc(Cl)cc1)c(=O)n2C` was tested, and the “hERG current change (%, negative = inhibition) at 10uM” value was -54.5%. For `COc1cccc(CC2(CO)CCCN(Cc3cn(C)c4ccccc34)C2)c1` (stereo not drawn), the “hERG current change (%, negative = inhibition) at 10uM” value was -77.9%. For `CCOCCCNC(=O)c1cc(C)nn1-c1ccccc1`, the “hERG current change (%, negative = inhibition) at 10uM” value was 11%. `COc1ccc(Cl)cc1Nc1nc(NCCO)nc(N2CCCCC2)n1` was tested, and the “hERG current change (%, negative = inhibition) at 10uM” value was -3.45%. `CC(=O)Nc1ccc(NC(=O)c2sc(-c3ccccc3)nc2C)cc1` was tested, and the “hERG current change (%, negative = inhibition) at 10uM” value was 10.6%. For `COc1ccc(/C=N/n2c(C3CCCCC3)n[nH]c2=S)c(OC)c1`, the “hERG current change (%, negative = inhibition) at 10uM” value was 23.6%. `O=C(Nc1nc(-c2ccccn2)cs1)c1cccc(-n2cnnn2)c1` was tested, and the “hERG current change (%, negative = inhibition) at 10uM” value was -5.61%. For `CC(=O)CCc1ccc(Oc2nc(-c3cccnc3)nc3ccccc23)cc1`, the “hERG current change (%, negative = inhibition) at 10uM” value was 5.75%. `CC1CCCN(C(=O)Nc2cccc(NC(=O)N3CCCC(C)C3C)c2)C1C` (stereo not drawn) was tested, and the “hERG current change (%, negative = inhibition) at 10uM” value was 0.168%. With `O=C(Nc1ccnn1C1CCN(Cc2ccc3nonc3c2)CC1)c1cccc(F)c1` the “hERG current change (%, negative = inhibition) at 10uM” value was -37.4%. `O=C(NC1CCCCC1)c1cc(-c2ccc(O)cc2)on1` was tested, and the “hERG current change (%, negative = inhibition) at 10uM” value was 0.886%. In the case of `COc1c(S(=O)(=O)NCCN2CCOCC2)ccc(Cl)c1Cl`, the “hERG current change (%, negative = inhibition) at 10uM” value is reported as -16.3%. For `COc1ccc(/C=C/C(=O)NC2CCN(Cc3ccccc3)CC2)cc1OC`, the “hERG current change (%, negative = inhibition) at 10uM” value was -29%. In the case of `Cc1cccc(N=Nc2ccc(O)c3ncccc23)c1`, the “hERG current change (%, negative = inhibition) at 10uM” value is reported as -8.51%.
